Results reported in PubChem BioAssay (NCATS).
Results filed as inconclusive are left out. The source made the active and inactive calls. The call rests on the fitted dose curve; in most records, active means well fitted inhibition curve with a large enough effect; inconclusive means small, poorly fitted or top-dose-only effect; inactive means flat fitted curve, though single readings scatter.

The molecules below were run on HACAT (assay: qHTS assay to identify novel small-molecules to repurpose for Merkel cell carcinoma treatment (AID 1296009; further: nearly all actives have a fitted effect of over 60% in size)). Details: MCC and control cell lines, CellTiter-Glo viability, 72 h; at 44.8 µM (top of the series) unless noted.
In short: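 Cell viability measured by CellTiter-Glo following 72 hr compound treatment at 37 degree celsius, with NPC and MIPE libraries tested in 8- and 11-point concentration series.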

SMILES | outcome
Cc1cc(-n2c(=O)[nH]c(=O)n(C)c2=O)ccc1Oc1ccc(SC(F)(F)F)cc1 | inactive
CC(C)(O)C(O)C(=O)OCc1ccc(O[C@@H]2O[C@H](CO)[C@@H](O)[C@H](O)[C@H]2O)cc1 (stereo not given in full) | inactive [at 17.4 µM]
C[C@]12CC[C@@H]3c4ccc(O)cc4CC[C@H]3[C@@H]1C[C@@H](O[C@@H]1O[C@H](C(=O)O)[C@@H](O)[C@H](O)[C@H]1O)[C@@H]2O | inactive
O=C(/C=C/c1ccc(O)c(O)c1)OC[C@H]1O[C@@H](OC2CCCCC2O)[C@H](O)[C@@H](O)[C@@H]1O (stereo not given in full) | inactive [at 17.4 µM]
Cc1ccc([C@@H]2CC=C(C(=O)O)[C@H](c3ccc(C(C)(C)C)cc3)N2S(=O)(=O)c2ccc(C)cc2)cc1 | inactive
